# Reference: PubChem BioAssay AID624171 (National Center for Advancing Translational Sciences (NCATS), 2012)
# The campaign covered roughly 410,000 compounds. About 1,200 (0.29%) were called active. Where a call stands in place of a potency, no number is given. About 2% were inconclusive and are not listed. Many of the other results were omitted from the sample, so actives are more common in it than they were. Values without a mark were called inactive. The call rests on the fitted dose curve; in most records, active means well fitted activation curve with a large enough effect; inconclusive means small, poorly fitted or top-dose-only effect; inactive means flat fitted curve, though single readings scatter.
# Assay: qHTS of Nrf2 Activators; further: nearly all actives have a fitted effect of over 65% in size
# Conditions: AREc32 ARE-luciferase reporter (MCF7-derived line), luminescence, 24 h; series mostly up to 46.1 µM
# Outline: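 Cells of the AREc32 ARE-luciferase line are plated in OPTI-MEM containing 5% FBS and left overnight at 37 deg C. Compounds are pinned in, incubation continues 24 hr, and firefly luciferase signal is then measured.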
# Potency means the concentration at half of the fitted maximal effect.
SMILES,Potency,activation
CCOc1cc(NC(=O)CCl)c(OCC)cc1NC(C)=O,14.1 µM (active),
O=C(Nc1ccccc1F)c1ccccc1-c1ccc(C(F)(F)F)cc1,inactive,
CCCN1CCc2nc(N3CCN(C)CC3)ncc2C1,inactive,
Cc1cc(C(=O)NCCc2ccc(Cl)cc2)c(C)o1,inactive,
COc1cccc(C(c2c(O)cc(C)n(Cc3ccco3)c2=O)N2CCN(c3ccccc3)CC2)c1 (stereo not drawn),inactive,
CCOC(=O)c1ccc(CSc2nnc3cc(C)c4ccccc4n23)cc1,inactive,
Nc1c(C(=O)c2cccs2)sc2nsc(SCCN3CCCCC3)c12,10 µM (active),
Cc1nc(-c2ccccc2)sc1-c1nnc(C2CC2)o1,15.8 µM (active),
O=C(Nc1nnc(S(=O)(=O)N2CCCc3ccccc32)s1)c1cccc(F)c1,inactive,
O=C(c1ccc(F)cc1)n1c(=S)nc2ccccn21,2.51 µM (active),
FC(F)(F)c1cc(Nc2nc3ccccc3c3nncn23)ccc1Cl,inactive,
Fc1ccc(CSc2nc(NCc3ccccc3)c3ccccc3n2)cc1,inactive,
O=S(=O)(c1ccc(Cl)cc1)c1nnn2c1nc(NC1CCCC1)c1sccc12,inactive,
COC(=O)c1sccc1NC(=O)c1csc2c1CCCC2,11.2 µM (active),
COc1ccc(N2C(=O)C3C(C2=O)C(C(=O)c2ccccc2)N2CCCC32)cc1 (stereo not drawn),12.6 µM (active),
Cc1ccc(NC(=O)CN2C(=O)C(c3ccc(F)cc3)=NC23CCCCCC3)c(C)c1,inactive,
N#CC(=C1SC=CS1)c1nc(-c2ccccc2)cs1,7.08 µM (active),
Cc1ccc(NC2=C(Cl)C(=O)OC2OC(=O)c2ccccc2C)cc1 (stereo not drawn),,0.434% [at 9.22 µM]
O=C(CN1C(=O)COc2ccc(S(=O)(=O)N3CCOCC3)cc21)N1CCN(c2cccc(Cl)c2)CC1,inactive,
O=C(COC(=O)/C=C/c1ccc2c(c1)OCO2)NC1CCS(=O)(=O)C1 (stereo not drawn),inactive,
CCOCC(=O)Nc1cc(OC)c(Cl)cc1OC,inactive,
CC(C)(C)c1ccc(C(=O)N2CCC(c3nc(-c4ccc(S(=O)(=O)N5CCCC5)cc4)no3)CC2)cc1,inactive,
COc1ccc(C2NC(=O)N(C)C3=C2C(=O)N(c2ccc(C(=O)O)cc2)C3)cc1 (stereo not drawn),inactive,

SMILES,Potency,activation
Brc1ccccc1C1N=C(c2ccccc2)NO1 (stereo not drawn),6.31 µM (active),
Cc1c(Cl)cccc1NC(=O)c1noc2c1CCCC2,inactive,
Cc1ccccc1CNC(=O)Cn1c(C)c2cnn(-c3ccccc3)c(=O)c2c1C,inactive,
CCOC(=O)c1ccc2c(c1)N(Cc1cccc(OC)c1)C(=O)c1ccccc1S2(=O)=O,inactive,
CCc1nn(CC(=O)NCC(C)c2ccccc2)c(=O)c2cc3occc3n12 (stereo not drawn),inactive,
COc1ccc(N2C(=O)CC(N3CCC(C(N)=O)CC3)C2=O)cc1 (stereo not drawn),inactive,
COc1cc2c(cc1NC(=O)COC(=O)/C=C/c1ccccc1)oc1ccccc12,inactive,
CC(=O)N1CCN(S(=O)(=O)c2c(F)cc(F)c(Cl)c2F)CC1,11.2 µM (active),
COc1cc(Cl)c(NC(=O)CC(C)S(=O)(=O)c2cc3c(cc2C)NC(=O)CO3)c(OC)c1 (stereo not drawn),inactive,
Cc1ccccc1C(=O)OC1OC(=O)C(Cl)=C1Nc1ccccc1 (stereo not drawn),15.8 µM (active),
COc1ccc(-n2ccnc(NCCc3ccc(Cl)cc3)c2=O)cc1OC,inactive,
Cc1c(CCNC(=O)c2ccc(C(F)(F)F)cc2)sc2nc(-c3ccc(F)cc3)nn12,inactive,
COC(=O)c1ccc2nc(-c3ccc(F)cc3)c(Cc3ccc(C)cc3)n2c1,inactive,
CSc1ccccc1NC(=O)CCS(=O)(=O)c1nc(-c2cccs2)cc(C(F)(F)F)n1,inactive,
Cc1cc(NC(C)C)n2c(nc3ccccc32)c1C#N,inactive,
COCOc1cc(O)c(C(=O)/C=C/c2ccc(OCOC)c(OCOC)c2)c(OCOC)c1,inactive,
CN(C(=O)c1ccccc1)c1nccnc1C#N,inactive,
Cc1nc(N)sc1-c1ccccc1,inactive,
COc1cccc(N2CC(NC(=O)/C=C\c3ccccc3)CC2=O)c1 (stereo not drawn),inactive,
O=[N+]([O-])c1ccc2oc(-c3cccc(O)c3)nc2c1,6.31 µM (active),
COCc1c(C(=O)OCC(=O)Nc2ccc(OC(F)F)cc2)oc2ccccc12,inactive,
Cc1ccc(NC(=O)c2oc3ccccc3c2C)c([N+](=O)[O-])c1,inactive,
CCn1c2ccccc2c2nnc(N3CCN(c4cc(C)ccc4C)CC3)nc21,inactive,

SMILES,Potency,activation
C#CCSc1nnc(-c2sc3ccccc3c2Cl)o1,4.47 µM (active),
Cc1cccc(S(=O)(=O)c2cn(Cc3ccccc3)c3cc(N4CCOCC4)c(F)cc3c2=O)c1,inactive,
O=C(Nc1c(-c2ccc(F)cc2)nc2ccccn12)c1cccc(F)c1,inactive,
CN(C)C(=O)CSc1n[nH]c(-c2ccco2)n1,inactive,
O=C(NCCc1csc(-c2ccc(C(F)(F)F)cc2)n1)C(=O)Nc1ccc(F)c(Cl)c1,inactive,
COc1ccc(Br)cc1CN(C)CC(=O)Nc1cc([N+](=O)[O-])ccc1OC,inactive,
Cc1ccc2[nH]c3c(=O)n(CC(=O)NC(C)C)ncc3c2c1,inactive,
CCCOc1ccc(-c2cccc(NS(=O)(=O)c3ccccc3)c2)nn1,inactive,
COc1ccc(Cc2nnc(SCC(=O)c3cccc([N+](=O)[O-])c3)n2C)cc1,inactive,
O=C(N/N=C/c1cccc([N+](=O)[O-])c1)c1ccncc1,12.6 µM (active),
COc1ccccc1NC(=O)c1cc(S(=O)(=O)NCCc2ccccc2)ccc1F,inactive,
O/N=C(\c1ccc2c(c1)OCCO2)C1CCCCC1,inactive,
CN(C(=O)c1ccc2c(c1)N(Cc1cccc(Cl)c1)C(=O)c1ccccc1S2=O)C1CCCCC1 (stereo not drawn),inactive,
CC(C)c1ccc(NC(=O)C2CCN(c3nc(-c4ccc(C(C)C)cc4)no3)CC2)cc1,inactive,
COc1cccc(CNC(=O)CSc2c3c(nc4cc(Cl)ccc24)CCCC3)c1,inactive,
O=C(CSc1n[nH]c(=O)n1-c1ccccc1)Nc1ccccc1C(F)(F)F,inactive,
CCCS(=O)(=O)c1c(Nc2ccccc2C)sc(C(=O)c2ccccc2)c1N,inactive,
COc1ccc(S(=O)(=O)c2c(Nc3cccc(Cl)c3)sc(C(=O)c3ccccc3)c2N)cc1,inactive,
O=C(Nc1nnc(C2CC2)s1)c1cc(Cl)sc1Cl,20 µM (active),
S=c1[nH]nc(-c2cc(-c3ccsc3)n[nH]2)n1-c1ccccc1,8.91 µM (active),
Cc1csc2nc(COc3ccc(NC(=O)COc4ccccc4)cc3)cc(=O)n12,inactive,
CCOC(=O)c1c(C)oc2nc(C)nc(Nc3ccc(CC)cc3)c12,inactive,
